# High-throughput results as filed in PubChem BioAssay.
# SARS PLpro yeast – blocks SARS-CoV papain-like protease in a yeast assay | S. cerevisiae expressing SARS-CoV PLpro, growth rescue | Potency, µM (highest dose often 32.9 µM), inactives show at the top dose activity, positive = growth rescue, hits mostly activators | actives 0.19% (n = 330,000) | AID 485353; calls by dose curve; further: 0% is about no effect; nearly all actives have a fitted effect of over 55% in size
# Pf growth 96h – inhibits malaria parasite growth, 96 h. P. falciparum luciferase reporter growth, 96 h. Potency, µM (top dose mostly 28.7 µM), inactives show top-dose activity change, negative = inhibition, usual class: inhibitors. actives 6.9% (n = 320,000). AID 504834; further: on the % scale 0 is the no-effect control and ±100 the full control effect
#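 Erythrocytes infected with luciferase-expressing P. falciparum were dispensed at 2% hematocrit and 0.05% parasitemia (final), then incubated with compounds 96 hours at 37 C in 5% CO2. Luminescence after detection reagent addition reported growth.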
# AMA1 RON2 block – disrupts binding of P. falciparum AMA1 to RON2 | AlphaScreen AMA1-biotinylated RON2 peptide binding | Potency, µM (series often up to 58.2 µM), for the others: top-dose activity change, negative = inhibition, hits mostly inhibitors | actives 0.2% (n = 360,000);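 further: 0% = vehicle wells and -100% = peptide control; nearly all actives have a fitted effect of over 45% in size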
#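 AMA1 (3D7) with his tag at 25 nM final met compounds first, then biotinylated RON2 peptide at 25 nM; detection used donor plus acceptor beads, 10 µg/mL apiece, read by AlphaScreen after 30 min at room temperature.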
# Pf growth 48h – P. falciparum growth inhibition at 48 hours (one generation); P. falciparum luciferase growth in erythrocytes, 48 h; Potency, µM (doses to about 28.7 µM), for the others: at the top dose activity change, negative = inhibition, usual class: inhibitors; actives 5.9% (n = 310,000); AID 504832; further: on the % scale 0 is the no-effect control and ±100 the full control effect
#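 Luciferase-expressing parasites in RBCs, 2% Hct / 0.1% parasitemia final; RPMI 1640 + 0.5% Albumax; 37 C, 5% CO2, one generation; luminescence read-out, lower signal = inhibition.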
# The depositor's hits bear a star; u = inconclusive; x = no result given; [ ] = remark or other dose. The list is not random: actives were taken first. Their share in the collection is about 9.4%. Unless noted, the call rests on the fitted dose curve; in most records, active means well fitted curve in the direction sought with a large enough effect; inconclusive means small, poorly fitted or top-dose-only effect, or another doubt; inactive means no such curve, though single readings can be large; an effect the other way counts as inactive or inconclusive. Potency means the concentration at half of the fitted maximal effect.
SMILES,SARS PLpro yeast,Pf growth 96h,AMA1 RON2 block,Pf growth 48h
CCc1nnc(NC(=O)CSc2nc(N)c(NC(=O)c3ccc(OC)cc3)c(=O)[nH]2)s1,4.3%,-12.5%,13.5%,2.7%
CC1CC(C)(C)NCc2ccccc21 (centres undefined),3.2%,9.28µM*,4.8%,0.2%
CC(C(=O)Nc1ccncc1)(c1ccccc1)c1ccccc1,-0.9%,10.4µM*,4.1%,u
CCCN(CCC)S(=O)(=O)c1cc(CN2C(=O)c3cccnc3C2=O)ccc1OC,1.1%,-4.5%,3.7%,0.0%
NC1=NC[C@@H](Cc2ccc(O)cc2)N1CCc1cccc(F)c1,-3.8%,1.85µM*,-2.3%,10.4µM*
Cc1nn(Cc2ccccc2)c(C)c1C(=O)N1CCN(CC(=O)Nc2ccc(F)cc2)CC1,8.5%,-34.2%,-9.6%,u
Cc1cc(C)nc(SCc2nnc(SCC(=O)Nc3nc(-c4ccccc4)cs3)n2C)n1,u,-26.7%,18.7%,u
CCOc1ccc(C(=O)NC2CC3CCCC(C2)N3Cc2ccccc2)cc1 (centres undefined),1.7%,-27.3%,-4.8%,u
CCC/C(=N\NC(=O)Cc1csc(N2CCOCC2)n1)c1ccccc1,-5.5%,-19.8%,-0.6%,0.0%
O=C(CSCc1cnn(-c2ccccc2)c1-n1cccc1)NCCN1CCOCC1,0.8%,u,42.0%,x
Cc1ccc(NC(=S)NC(NC(=O)C(C)(C)C)C(Cl)(Cl)Cl)c(C)c1 (centres undefined),2.6%,u,-7.8%,u
CC(C)NC(=O)CCCOc1ccc(Cl)cc1Cl,-9.2%,10.4µM*,-1.5%,x
CC(C)c1ccc(CNc2ccc(N3CCOCC3)cc2)cc1,-0.7%,u,u,u
COc1ccc(-c2nnc3ccc(SCC(=O)Nc4nccs4)nn23)cc1OC,0.5%,-12.0%,6.3%[11.6 µM],-17.6%
CCOC(=O)c1cc(NC(=O)C2C3C=CC(O3)C2C(=O)O)cc(C(=O)OCC)c1 (centres undefined),6.4%,11.7µM*,4.6%,u
Cc1ccccc1CC1(CO)CCCN(C(=O)c2ccccc2Cl)C1 (centres undefined),-1.6%,9.28µM*,-2.5%,-2.7%
CCC1(c2ccccc2)NC(=O)N(CC(=O)Nc2cccc(S(=O)(=O)N3CCCC3)c2)C1=O (centres undefined),-3.7%,-24.7%,4.7%,u
Cc1ccc(/C=C(\C#N)c2nc3ccccc3[nH]2)s1,-10.0%,1.65µM*,-3.7%,u
CC1(C)CC(=O)C=C(c2ccc(Oc3ccccc3)cc2)C1,3.4%,u,0.2%,16.7%
O=c1c(CO)cc(CO)cc(CO)c1O,-4.6%,12.5%,22.4µM*,u
CC(C)N(Cc1nccn1C)C(=O)c1ccc2oc(Cc3ccccc3)nc2c1,4.5%,2.9%,14.1%,u
Cc1ccc(SC[C@H](CC(C)C)N2CCN(C)CCC2=O)cc1,-3.8%,19.7%,-2.0%,32.1%
CC(=O)c1cccc(NC(=O)CSc2nc(=O)n(Cc3ccccn3)c3c2CCC3)c1,-1.0%,-25.0%,2.1%,u
CCCCC[C@@H]1CCCCC[C@H](O)C[C@@H](O)[C@@H](O)/C=C/C(=O)O1,x,x,1.5%,x
CC(C)CCNC(=O)[C@H](CC(C)C)NC(=O)[C@H]1O[C@@H]1C(=O)O,-0.3%,2.08µM*,x,3.7µM*
SMILES,SARS PLpro yeast,Pf growth 96h,AMA1 RON2 block,Pf growth 48h
COc1ccc(OCC#CCN2CCNCC2)cc1,-6.2%,1.85µM*,-29.1%,15.5%
COc1cccc(-c2cc(C(=O)Nc3cccnc3)c3ccccc3n2)c1,-1.2%,u,-15.3%,3.7µM*
COc1cccc(-n2c(SCC(=O)N3CCOCC3)nnc2-c2c[nH]c3ccccc23)c1,9.9%,10.4µM*,0.0%,x
[O-][n+]1ccc(C2CC2)cc1,-2.0%,-12.9%,36.0%,-3.6%
Cc1ccc(C(=O)NC2CC3CCCC(C2)N3Cc2ccccc2)cc1 (centres undefined),0.9%,u,24.2%,u
NNC1=N[C@H]2CS(=O)(=O)C[C@H]2S1,u,-16.0%,-1.9%[2.32 µM],21.6%
CC#CC(=O)NCC1(N(C)Cc2ccccc2)Cc2ccccc2C1,-7.6%,7.38µM*,-3.2%,-24.3%
Cc1ccc(NC(=O)C2CCCN(S(=O)(=O)c3cccc4nonc34)C2)cc1 (centres undefined),0.4%,2.62µM*,9.7%,21.3%
COC(=O)c1ccccc1NC(=O)C1CC(c2ccc(F)cc2)=NO1 (centres undefined),10.2%,10.4µM*,5.2%,28.0%
O=C(Nc1ccc(Cl)cc1F)c1ccccc1Br,4.3%,31.4%,-3.8%,263.4%
CCc1ccccc1NC(=O)CSc1ccsc1[N+](=O)[O-],-0.9%,2.33µM*,-17.4%,-10.0%
CC(=O)Oc1ccc(C2=NN(c3ccccc3)C(c3ccccc3)C2)cc1 (centres undefined),-1.9%,11.2%,117.1%,11.7µM*
CC(C)(C)OC1NS(=O)(=O)OCC1NCOC(Cl)(Cl)Cl (centres undefined),-10.1%,-21.8%,23.3%,30.9%
O=C(Nc1cc(=O)[nH]c2ncnn12)c1ccccc1F,-0.5%,22.1%,6.5%,-2.6%
O=C(Nc1cccc(/C=C/c2ccccn2)c1)c1ccc(-n2cncn2)c([N+](=O)[O-])c1,-0.7%,4.65µM*,-5.7%,5.22µM*
COc1cc([C@@H]2c3cc4c(cc3[C@@H](NC3CCN(Cc5ccccc5)CC3)[C@H]3COC(=O)[C@H]23)OCO4)cc(OC)c1O,-5.4%,0.165µM*,x,0.738µM*
COc1ccc(Nc2sc(C(=O)c3ccc(Cl)cc3)c(N)c2C(=O)Nc2ccccc2OC)cc1,-5.0%,x,-14.4%,10.4µM*
Cc1nn(-c2ccccc2)c(C)c1/C=N/NC(=O)c1cc(C23CC4CC(CC(C4)C2)C3)[nH]n1,-4.1%,2.08µM*,20.4%,3.29µM*
O=C(Cn1ncc2c(=O)oc3ccccc3c21)N1CCC(N2CCCCC2)CC1,-2.5%,11.7µM*,1.2%,16.8%
C=C(C)C(=O)N1CC2(CC(c3cccc(NC(=O)c4ccccc4)c3)=NO2)C[C@@H]1C(N)=O (some centres undefined),7.4%,31.3%,-2.4%,31.4%
O=C(N/N=C/c1ccoc1)c1ccc(Cl)cc1,1.6%,u,-3.1%,2.62µM*
Oc1ccccc1/C=N/c1c(-c2ccco2)nc2ccccn12,-2.5%,x,3.7%,-21.9%
C=CCN(CC(=O)NCc1ccc(F)cc1)C(=O)c1csnn1,2.3%,18.8%,-14.3%,8.9%
COc1ccccc1CNCC(O)Cn1c2ccccc2c2ccccc21 (centres undefined),-0.7%,2.08µM*,4.3%,1.47µM*
CCOC1OC(=O)C(Cl)=C1Nc1ccc(C)cc1 (centres undefined),-0.9%,4.7%,-17.7%,22.4%
Cc1cc(C)c(S(=O)(=O)N2CCN(C(=O)CC(C)n3nc(C)nc3C)CC2)c(C)c1 (centres undefined),x,x,-6.3%,x
CCS(=O)(=O)N1CCN(S(=O)(=O)c2ccccc2)CC1,3.2%,x,4.1%,0.4%
CCCc1nn2c(=O)cc(CSCC(=O)Nc3nnc(CC)s3)nc2s1,4.5%,10.4µM*,12.3%,-15.6%
CCCCN1CCc2c([nH]c3ccc(C)cc23)C1=O,2.8%,100.9%,-13.0%,161.4%
COc1cc(NC(=O)c2cc([N+](=O)[O-])ccc2NC(=O)CNC2CCCCC2)cc(OC)c1,-0.2%,11.7%,8.5%,0.828µM*
